Inconclusive results are not listed. The source made the active and inactive calls. The call rests on the fitted dose curve; in most records, active means well fitted curve in the direction sought with a large enough effect in the repeat runs; inconclusive means weak or mixed curves; inactive means no such curve, though single readings can be large; an effect the other way counts as inactive or inconclusive.
Experiment: qHTS RealTime-Glo MT Cell Viability Assay in HEK293 cells - 8 hour (AID 1224887); further: top concentration of the series differs between compounds; nearly all actives have a fitted effect of over 50% in size
Details: RealTime-Glo luminescence; series mostly up to 76.8 µM; activity change, negative = cytotoxicity: at the top concentration
Method in brief: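 Cells were seeded together with NanoLuc luciferase and a prosubstrate that viable cells reduce to a luciferase substrate. After a 5 h incubation at 37 C/5% CO2, compounds were added and luminescence was measured repeatedly during 40 h of treatment.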
For `CCCCCCCC/C=C\CCCCCCCC(=O)OC[C@@H](O)[C@H]1OC[C@H](O)[C@H]1O`, the “activity change, negative = cytotoxicity” value was -3.36% (inactive). For `COc1ccc(NS(=O)(=O)c2ccc(N)cc2)nn1`, the “activity change, negative = cytotoxicity” value was 0.156% [at 35.3 µM] (inactive). In the case of `CC(C)CCO`, the “activity change, negative = cytotoxicity” value is reported as -0.659% (inactive). For `CCS(=O)(=O)CCn1c([N+](=O)[O-])cnc1C`, the “activity change, negative = cytotoxicity” value was -0.62% [at 35.3 µM] (inactive). For `O=C(O)CCNC(=O)c1ccccc1`, the “activity change, negative = cytotoxicity” value was -3.13% [at 35.3 µM] (inactive). In the case of `C=C[Si](C)(C)O[Si](C)(C)C=C`, the “activity change, negative = cytotoxicity” value is reported as 1.03% (inactive). In the case of `Cc1ccccc1C(=O)N1CC/C(=N\OS(=O)(=O)O)c2ccc(Cl)cc21`, the “activity change, negative = cytotoxicity” value is reported as -1.15% [at 35.3 µM] (inactive). For `COc1ccc(N=Nc2cc(C)c(N=Nc3ccc(S(=O)(=O)O)cc3)cc2OC)cc1`, the “activity change, negative = cytotoxicity” value was -12.3% (inactive). With `CCCCCCCC[Si](OCC)(OCC)OCC` the “activity change, negative = cytotoxicity” value was 8.19% (inactive). For `CNC(=O)C(c1ccccc1)c1ccccc1`, the “activity change, negative = cytotoxicity” value was 2.18% (inactive). With `CCCCCN(CCCOC)C(=O)C(CCC(=O)O)NC(=O)c1ccc(Cl)c(Cl)c1` (stereo not given) the “activity change, negative = cytotoxicity” value was 13% [at 35.3 µM] (inactive). In the case of `CCNC(=O)/C=C/c1cccc(Br)c1`, the “activity change, negative = cytotoxicity” value is reported as 0.265% [at 35.3 µM] (inactive). In the case of `C[C@H](CCC(=O)NCC(=O)O)[C@H]1CC[C@H]2[C@@H]3[C@H](O)C[C@@H]4C[C@H](O)CC[C@]4(C)[C@H]3C[C@H](O)[C@]12C`, the “activity change, negative = cytotoxicity” value is reported as -14.4% (inactive). With `NC(Cc1c[nH]c2ccccc12)C(=O)O` (stereo not given) the “activity change, negative = cytotoxicity” value was 0.862% [at 35.3 µM] (inactive). In the case of `O=S(=O)(O)SSS(=O)(=O)O`, the “activity change, negative = cytotoxicity” value is reported as 7.23% (inactive). In the case of `NS(=O)(=O)c1ccc(Cl)c(S(N)(=O)=O)c1`, the “activity change, negative = cytotoxicity” value is reported as 3.47% [at 35.3 µM] (inactive). For `COC(=O)CCC(=O)O`, the “activity change, negative = cytotoxicity” value was 20.4% (inactive). For `CC(C)COC(=O)COc1ccc(Cl)cc1Cl`, the “activity change, negative = cytotoxicity” value was -2.88% (inactive). With `C=C(C)[C@@H]1CC[C@@H](C)C[C@@H]1O` the “activity change, negative = cytotoxicity” value was 1.06% (inactive). In the case of `Nc1ccc(S(=O)(=O)Nc2ccccn2)cc1`, the “activity change, negative = cytotoxicity” value is reported as 0.651% [at 35.3 µM] (inactive). For `C=CCOC(=O)c1ccc(C(=O)OCC=C)c(C(=O)OCC=C)c1`, the “activity change, negative = cytotoxicity” value was -8.77% (inactive). For `O=C(O)Cc1cccc(-c2cc(CCCCCCc3ccc(O[C@H]4O[C@H](CO)[C@@H](O)[C@H](O)[C@@H]4O)c(-c4cccc(CC(=O)O)c4)c3)ccc2O[C@H]2O[C@H](CO)[C@@H](O)[C@H](O)[C@@H]2O)c1`, the activity change, negative = cytotoxicity was 11.8% [at 0.29 µM] (inactive). With `O=S(=O)(O)c1cc(O)ccc1O` the “activity change, negative = cytotoxicity” value was 9.86% (inactive). With `CCCCC(C)C(=O)O` (stereo not given) the “activity change, negative = cytotoxicity” value was 0.0788% (inactive). For `NS(=O)(=O)c1cc2c(cc1Cl)NC(CC1CCCC1)NS2(=O)=O` (stereo not given), the “activity change, negative = cytotoxicity” value was 2.36% [at 35.3 µM] (inactive). With `CCCCCCCCCCCCCCCCCCN(C)C` the “activity change, negative = cytotoxicity” value was -0.283% [at 35.3 µM] (inactive). In the case of `CC(=O)OCC(=O)[C@@]1(O)[C@H](OC(C)=O)C[C@H]2[C@@H]3CCC4=CC(=O)C=C[C@]4(C)[C@@]3(F)[C@@H](O)C[C@@]21C`, the “activity change, negative = cytotoxicity” value is reported as 3.28% [at 35.3 µM] (inactive). For `C=CCOCC(O)CCl` (stereo not given), the “activity change, negative = cytotoxicity” value was -0.347% (inactive). With `CCOC(=O)CCc1ccccc1` the “activity change, negative = cytotoxicity” value was 1.14% (inactive). In the case of `Nc1cc(C(=O)O)ccc1Cl`, the “activity change, negative = cytotoxicity” value is reported as 0.658% (inactive). In the case of `c1ccccc1`, the “activity change, negative = cytotoxicity” value is reported as -1.89% (inactive). In the case of `FC(F)(F)c1ccc(Cl)cc1Cl`, the “activity change, negative = cytotoxicity” value is reported as 3.35% (inactive). For `CC(C)(C)c1ccc(C=O)cc1`, the “activity change, negative = cytotoxicity” value was 1.53% (inactive). In the case of `O=C(O)c1ccccc1C(=O)OCc1ccccc1`, the “activity change, negative = cytotoxicity” value is reported as 3.62% (inactive). With `COc1cc([N+](=O)[O-])ccc1N` the “activity change, negative = cytotoxicity” value was -3.86% (inactive). With `C[C@@H]1C[C@H]2[C@@H]3C[C@H](F)C4=CC(=O)C=C[C@]4(C)[C@@]3(F)[C@@H](O)C[C@]2(C)[C@@]1(O)C(=O)CO` the “activity change, negative = cytotoxicity” value was 4.09% [at 35.3 µM] (inactive). With `O=S1(=O)CCCC1` the “activity change, negative = cytotoxicity” value was 3.31% (inactive). In the case of `O=c1[nH]c(=O)c2ccccc2o1`, the “activity change, negative = cytotoxicity” value is reported as 4.16% [at 35.3 µM] (inactive).

Experiment: A CellTox Green Cytotoxicity Assay to monitor cytotoxicity in HEK293 cells - 16 hour (AID 1224888); further: nearly all actives have a fitted effect of over 35% in size
Details: CellTox Green fluorescence; series mostly up to 76.8 µM; activity change: at the top concentration
Method in brief: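 Nonlytic real-time cytotoxicity: HEK293 + CellTox Green reagent plated, 5 h preincubation, pintool compound addition (23 nL in DMSO), 37 C for 40 h, fluorescence measured at successive time points.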
In the case of `CC(C)CCO`, the “activity change” value is reported as 5.76% (inactive). With `C=C[Si](C)(C)O[Si](C)(C)C=C` the “activity change” value was 12.6% (inactive). With `Cc1ccccc1C(=O)N1CC/C(=N\OS(=O)(=O)O)c2ccc(Cl)cc21` the “activity change” value was -1.99% [at 35.3 µM, active compounds read high] (inactive). With `COc1ccc(N=Nc2cc(C)c(N=Nc3ccc(S(=O)(=O)O)cc3)cc2OC)cc1` the “activity change” value was -10.1% (inactive). With `CCCCCCCC[Si](OCC)(OCC)OCC` the “activity change” value was -1.32% (inactive). With `CNC(=O)C(c1ccccc1)c1ccccc1` the “activity change” value was -9.18% (inactive). With `CCCCCN(CCCOC)C(=O)C(CCC(=O)O)NC(=O)c1ccc(Cl)c(Cl)c1` (stereo not given) the “activity change” value was -14.3% [at 35.3 µM, active compounds read high] (inactive). With `C[C@H](CCC(=O)NCC(=O)O)[C@H]1CC[C@H]2[C@@H]3[C@H](O)C[C@@H]4C[C@H](O)CC[C@]4(C)[C@H]3C[C@H](O)[C@]12C` the “activity change” value was 4.77% (inactive). With `NC(Cc1c[nH]c2ccccc12)C(=O)O` (stereo not given) the “activity change” value was -2.08% [at 35.3 µM, active compounds read high] (inactive). For `C=C(C)[C@@H]1CC[C@@H](C)C[C@@H]1O`, the “activity change” value was 2.63% (inactive). With `C=CCOC(=O)c1ccc(C(=O)OCC=C)c(C(=O)OCC=C)c1` the “activity change” value was 4.28% (inactive). For `O=C(O)Cc1cccc(-c2cc(CCCCCCc3ccc(O[C@H]4O[C@H](CO)[C@@H](O)[C@H](O)[C@@H]4O)c(-c4cccc(CC(=O)O)c4)c3)ccc2O[C@H]2O[C@H](CO)[C@@H](O)[C@H](O)[C@@H]2O)c1`, the activity change was -7.34% [at 0.29 µM, active compounds read high] (inactive). For `O=S(=O)(O)c1cc(O)ccc1O`, the “activity change” value was -11.6% (inactive). With `CCCCC(C)C(=O)O` (stereo not given) the “activity change” value was 0.69% (inactive). With `NS(=O)(=O)c1cc2c(cc1Cl)NC(CC1CCCC1)NS2(=O)=O` (stereo not given) the “activity change” value was -5.93% [at 35.3 µM, active compounds read high] (inactive). For `CC(=O)OCC(=O)[C@@]1(O)[C@H](OC(C)=O)C[C@H]2[C@@H]3CCC4=CC(=O)C=C[C@]4(C)[C@@]3(F)[C@@H](O)C[C@@]21C`, the “activity change” value was -0.816% [at 35.3 µM, active compounds read high] (inactive). With `CCOC(=O)CCc1ccccc1` the “activity change” value was 3.16% (inactive). For `c1ccccc1`, the “activity change” value was -0.322% (inactive). For `FC(F)(F)c1ccc(Cl)cc1Cl`, the “activity change” value was -0.0604% (inactive). With `CC(C)(C)c1ccc(C=O)cc1` the “activity change” value was 7.57% (inactive). With `COc1cc([N+](=O)[O-])ccc1N` the “activity change” value was -10.2% (inactive). With `C[C@@H]1C[C@H]2[C@@H]3C[C@H](F)C4=CC(=O)C=C[C@]4(C)[C@@]3(F)[C@@H](O)C[C@]2(C)[C@@]1(O)C(=O)CO` the “activity change” value was 17.1% [at 35.3 µM, active compounds read high] (inactive).

From PubChem BioAssay (Tox21)
On the % scale 0 is the no-effect control and ±100 the full control effect.
